From PubChem BioAssay (EPA / NIEHS)
Several values for one entry are separate records, joined by “and”; a condition that tells them apart may be missing. Equal values may be shown once. Records with an inconclusive call do not appear. More than one record can exist for a structure, and the calls need not agree. Activity calls are given as the source filed them. Rule for the calls, unless noted: active = hit-call score of the fitted dose curve at least 0.9, where 1 is the maximum; inactive = score below 0.9.

Key:
DIO1 (gene 1733) = assay: CCTE_GLTED_hDIO1: CCTE's human Deiodinase 1 (DIO1) Inhibition Assay, Great Lakes Toxicology and Ecology Division (GLTED) Lab (AID 2283987; active = hit-call score of the fitted dose curve at least 0.9, where 1 is the maximum;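 note: isolated human DIO1 enzyme in a cell-free setup rather than cells; enzyme activity read as free iodide liberated from substrate via Sandell-Kolthoff colorimetry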)
Outline: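 Cell-free hDIO1 assay, triplicate plates. Absorbance of the Sandell-Kolthoff reaction reports enzyme-liberated iodide; iodinated chemicals or nitrite, iron and thiocyanate may interfere.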

[1] = CCTE_Simmons_MITO_basal_resp_rate: CCTE's HepG2 Seahorse XF Respirometric Screening Assay at Basal Respiratory State, Simmons Lab (AID 2284001); conditions: actives raise or lower the signal
Outline: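 HepG2 cells were given test chemicals at 7 concentrations, 125 nM to 100 uM final, and oxygen consumption rate was read every 6 min (3 min mix, 3 min measure) over 72 min. Basal-phase OCR was fitted bidirectionally against DMSO.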

[2] = CCTE_Simmons_MITO_inhib_resp_rate: CCTE's HepG2 Seahorse XF Respirometric Screening Assay at Inhibited Respiratory State [full ETC block], Simmons Lab (AID 2284006); conditions: actives raise or lower the signal
Outline: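 Compound injected onto HepG2 cells (125 nM–100 uM final, 7 points); FCCP then rotenone/antimycin A added. Oxygen consumption read every 6 min (3 min mix, 3 min measure) for 72 min. Inhibited-state OCR fitted against DMSO.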

[3] = CCTE_Simmons_MITO_viability: CellTiter-Glo Viability Assessment for CCTE's HepG2 Seahorse XF Respirometric Screening Assay [post-hoc], Simmons Lab (AID 2284007; active = hit-call score of the fitted dose curve at least 0.9, where 1 is the maximum;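 for AC50: cells exposed to chemical for 90 min before the ATP read; actives lower ATP signal relative to DMSO baseline meaning reduced viability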)
Outline: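 After the Seahorse oxygen-consumption sequence (basal, FCCP, rotenone/antimycin A; 72 min total), HepG2 viability was scored as ATP content by bioluminescence. Chemicals ran at seven concentrations up to 100 uM final for 90 min.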

[4] = CCTE_Shafer_MEA_acute_spike_number: CCTE's Neural Acute Assay for Total Number of Spikes, Shafer Lab (AID 2284008);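 for AC50: curve fitted for decrease in spike count so AC50 reflects inhibitors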
Outline: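 Cortical neurons from rat, matured to DIV 13 or 15 on microelectrode arrays, are recorded at 37 C before and during 40-min exposure to 0.03-40 uM compound. Wells need >/= 10 active electrodes.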

[5] = CCTE_Shafer_MEA_acute_firing_rate_mean: CCTE's Neural Acute Assay for Mean Firing Rate, Shafer Lab (AID 2284009);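 note: analyzed for loss of signal so actives lower firing rate relative to DMSO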
Outline: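 Read-out: well-mean spike rate (spikes/recording length/electrodes), % change from 40 min pre-dose baseline to 40 min with compound. Rat cortical cultures, DIV 13 or 15, 37 C; 0.03-40 uM; DMSO as negative control.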

[6] = CCTE_Harrill_HTTr_Apoptosis_MCF7: CCTE's 6-hour Apoptosis Assessment for the High-Throughput Transcriptomics (HTTr) Platform, in MCF-7 cells cultured in DMEM + 10% fetal bovine serum, Harrill Lab (AID 2284011)
Outline: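 Cells are dosed with test chemicals at eight concentrations and imaged 6 hours later for caspase-3/7 activity using a green fluorogenic detection reagent. Activity is fitted in both directions against DMSO controls.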

[7] = CCTE_Harrill_HTTr_CellCount_MCF7: CCTE's Cell Proliferation Assessment for the High-Throughput Transcriptomics (HTTr) Platform, Harrill Lab (AID 2284012; active = hit-call score of the fitted dose curve at least 0.9, where 1 is the maximum;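 note: count of Hoechst-stained nuclei per well by high-content imaging in MCF-7 cells; cells exposed to compound for six hours; intended direction is loss of nuclei count meaning fewer cells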)
Outline: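 Chemicals in eight-point dilution series are added to MCF-7 cells for six hours, nuclei are stained with Hoechst and imaged, and per-well nuclei counts are fitted in both directions relative to DMSO controls.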

[8] = CCTE_Shafer_MEA_acute_burst_number: CCTE's Neural Acute Assay for Single-Electrode Bursts, Shafer Lab (AID 2284013)
Outline: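 Rat cortical cultures, DIV 13/15; 40 min baseline, then 40 min with compound 0.03-40 uM, 37 C. Spikes: 300-5000 Hz band-pass, threshold 8x rms noise. Readout = % change in single-electrode bursts vs baseline, loss-of-signal fit.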

[9] = CCTE_Shafer_MEA_acute_burst_duration_mean: CCTE's Neural Acute Assay for Mean Burst Duration, Shafer Lab (AID 2284014);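 note: hits are decreases in mean burst duration relative to DMSO controls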
Outline: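 Primary rat cortical neurons on 16-electrode MEA wells, treated on DIV 13 or 15 with compound (0.03-40 uM; ≥3 wells each). 40-min baseline and 40-min exposure recordings at 37 C; percent change in mean burst duration per well versus DMSO.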

[10] = CCTE_Shafer_MEA_acute_per_burst_spike_number_mean: CCTE's Neural Acute Assay for Average Number of Spikes Per Burst, Shafer Lab (AID 2284015);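 note: hits are decreases in mean spikes per burst versus baseline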
Outline: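 Read-out: percent change in mean spikes per burst, each well's post-exposure 40-min recording versus its own 40-min baseline. Rat cortical cultures, DIV 13 or 15, compounds 0.03-40 uM; DMSO is negative control, loss-of-signal fitting.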

[11] = CCTE_Shafer_MEA_acute_interburst_interval_mean: CCTE's Neural Acute Assay for Mean Interburst Interval, Shafer Lab (AID 2284016);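 note: percent change of mean interburst interval versus each well's own pre-dose baseline; curves fitted for decrease in interburst interval relative to DMSO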
Outline: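 Rat cortical cultures, DIV 13/15; 20 min equilibration, 40 min baseline, compound 0.03-40 uM, 40 min re-recording, 37 C. Spikes detected at 8x rms noise (300-5000 Hz band-pass). Endpoint: % change in interburst interval, fitted in loss direction vs DMSO.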

[12] = CCTE_Shafer_MEA_acute_burst_percentage_mean: CCTE's Neural Acute Assay for Percentage of Spikes in a Burst, Shafer Lab (AID 2284017);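 for AC50: curve fitted for loss of signal so potency reflects decreased burst percentage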
Outline: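 Rat cortical cultures, DIV 13/15, 37 C. Spikes detected at 8x rms noise (300-5000 Hz band-pass). Burst spikes/total spikes averaged across electrodes per well; % change post- vs pre-treatment (40 min each), loss-of-signal fit vs DMSO.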

[13] = target: Nucleoli Translocation, AR (gene 367) (UniProt P10275); assay: UPITT_HCI_U2OS_AR_TIF2_Nucleoli_Antagonist: University of Pittsburgh U2OS Androgen Receptor-Transcriptional Intermediary Factor 2 (AR-TIF2) Antagonism High Content Imaging Assay for Nucleoli Translocation (AID 2283997; active = hit-call score of the fitted dose curve at least 0.9, where 1 is the maximum)
Sequence of Nucleoli Translocation, AR (gene 367) (P10275 whole entry, looked up): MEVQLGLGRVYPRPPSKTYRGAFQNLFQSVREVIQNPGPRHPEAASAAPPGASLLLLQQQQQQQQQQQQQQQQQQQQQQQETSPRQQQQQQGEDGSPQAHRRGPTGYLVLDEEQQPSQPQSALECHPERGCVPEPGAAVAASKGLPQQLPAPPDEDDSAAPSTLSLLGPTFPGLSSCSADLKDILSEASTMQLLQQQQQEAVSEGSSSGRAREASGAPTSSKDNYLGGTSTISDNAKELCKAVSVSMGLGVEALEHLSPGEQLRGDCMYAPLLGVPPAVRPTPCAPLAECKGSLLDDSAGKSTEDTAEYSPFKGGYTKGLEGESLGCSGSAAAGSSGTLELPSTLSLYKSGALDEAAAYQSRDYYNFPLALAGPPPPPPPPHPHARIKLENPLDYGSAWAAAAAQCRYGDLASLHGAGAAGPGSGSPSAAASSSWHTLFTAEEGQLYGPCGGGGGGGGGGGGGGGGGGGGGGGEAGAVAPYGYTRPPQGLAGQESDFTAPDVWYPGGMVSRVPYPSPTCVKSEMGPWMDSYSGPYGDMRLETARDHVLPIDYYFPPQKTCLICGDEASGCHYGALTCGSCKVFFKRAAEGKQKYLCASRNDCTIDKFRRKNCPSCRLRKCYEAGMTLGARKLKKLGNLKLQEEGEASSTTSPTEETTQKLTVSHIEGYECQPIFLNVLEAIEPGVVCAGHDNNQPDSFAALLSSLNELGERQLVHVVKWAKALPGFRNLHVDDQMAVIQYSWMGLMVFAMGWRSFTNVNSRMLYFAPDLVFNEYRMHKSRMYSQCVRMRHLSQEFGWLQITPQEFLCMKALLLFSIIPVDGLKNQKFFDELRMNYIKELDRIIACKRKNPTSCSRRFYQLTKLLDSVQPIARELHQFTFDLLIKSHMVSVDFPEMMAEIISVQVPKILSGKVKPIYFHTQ
Outline: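 U2OS cells expressing RFP-tagged human AR and GFP-tagged TIF2 were imaged by high-content fluorescence microscopy for red AR signal in the nucleolar region. Compounds were screened at 20 uM final (0.2% DMSO), with activity fitted relative to DHT as baseline.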

[14] = target: Nucleoli Translocation, AR (gene 367) (UniProt P10275); assay: UPITT_HCI_U2OS_AR_TIF2_Nucleoli_Agonist: University of Pittsburgh U2OS Androgen Receptor-Transcriptional Intermediary Factor 2 (AR-TIF2) Agonism High Content Imaging Assay for Nucleoli Translocation (AID 2283998; active = hit-call score of the fitted dose curve at least 0.9, where 1 is the maximum)
Outline: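 Red-tagged human androgen receptor co-expressed with GFP-tagged TIF2 serves as the binding reporter. Primary testing used 20 uM final (0.2% DMSO); follow-up dose response covered 0.195 to 50 uM final (0.5% DMSO).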

[15] = target: Ratio of Nucleoli Translocation and Cytoplasm, AR (gene 367) (UniProt P10275); assay: UPITT_HCI_U2OS_AR_TIF2_Nucleoli_Cytoplasm_Ratio_Antagonist: University of Pittsburgh U2OS Androgen Receptor-Transcriptional Intermediary Factor 2 (AR-TIF2) Antagonism High Content Imaging Assay for Ratio of Nucleoli Translocation and Cytoplasm (AID 2283999; active = hit-call score of the fitted dose curve at least 0.9, where 1 is the maximum;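 note: antagonists lower the DHT-driven ratio of nucleolar to cytoplasmic red signal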)
Sequence of Ratio of Nucleoli Translocation and Cytoplasm, AR (gene 367) (P10275 whole entry, looked up, the tested form may be a part): as the sequence (P10275 whole entry, looked up) above
Outline: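 Human osteosarcoma U2OS line, AR fused to RFP, coactivator TIF2 fused to GFP. Cpds 20 uM final, 0.2% DMSO (screen); 0.195–50 uM final, 0.5% DMSO (CRC). Endpoint: nucleoli/cytoplasm red signal ratio, DHT as baseline, loss-of-signal antagonist mode.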

[16] = target: Ratio of Nucleoli Translocation and Cytoplasm, AR (gene 367) (UniProt P10275); assay: UPITT_HCI_U2OS_AR_TIF2_Nucleoli_Cytoplasm_Ratio_Agonist: University of Pittsburgh U2OS Androgen Receptor-Transcriptional Intermediary Factor 2 (AR-TIF2) Agonism High Content Imaging Assay for Ratio of Nucleoli Translocation and Cytoplasm (AID 2284000; active = hit-call score of the fitted dose curve at least 0.9, where 1 is the maximum;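 note: hits raise the red nucleolar to cytoplasm ratio above vehicle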)
Outline: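 U2OS cells expressing RFP-tagged human AR and GFP-tagged TIF2 were imaged by high-content fluorescence microscopy. The endpoint is the ratio of nucleolar to cytoplasmic red fluorescence, fitted for gain of signal relative to DMSO. Concentration-response spanned 0.195 to 50 uM final (0.5% DMSO).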

[17] = CCTE_Harrill_HTTr_Viability_MCF7: CCTE's 6-hour Cell Viability Assessment for the High-Throughput Transcriptomics (HTTr) Platform, in MCF-7 cells cultured in DMEM + 10% fetal bovine serum, Harrill Lab (AID 2284010)
Outline: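 Cells were dosed with chemicals in an eight-point dilution series, imaged 6 hours later for propidium iodide uptake, and the endpoint was analyzed by bidirectional fitting against DMSO as negative control.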

[18] = CCTE_Harrill_HTTr_Apoptosis_PRF_DMEM_12hr: (Pilot) CCTE's 12-hour Apoptosis Assessment for the High-Throughput Transcriptomics (HTTr) Platform, in MCF-7 cells cultured in phenol red-free DMEM + 10% charcoal-stripped fetal bovine serum, Harrill Lab (AID 2283985)
Outline: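 MCF-7 cells in phenol red-free DMEM with 10% charcoal-stripped FBS, eight-point dilution series, 12 h exposure. Caspase-3/7 activation imaged by high content imaging with CellEvent Green reagent; bidirectional fit vs DMSO.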

[19] = CCTE_Harrill_HTTr_Apoptosis_PRF_DMEM_24hr: (Pilot) CCTE's 24-hour Apoptosis Assessment for the High-Throughput Transcriptomics (HTTr) Platform, in MCF-7 cells cultured in phenol red-free DMEM + 10% charcoal-stripped fetal bovine serum, Harrill Lab (AID 2283986)
Outline: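 MCF-7 cells in phenol red-free DMEM with 10% charcoal-stripped FBS, exposed 24 h across an eight-point dilution series. Caspase-3/7 activation imaged with CellEvent Green by high content imaging; bidirectional fitting against DMSO.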

Measured: AC50

Oc1cc(Cl)ccc1Oc1ccc(Cl)cc1Cl
inactive: [1] | [2] | [3] | [6] | [7] | [9] | [10]
active: DIO1 (gene 1733) 60.4 µM [middle of 5 runs] | [1] 21 µM | [4] 1.89 µM | [5] 1.89 µM | [8] 1.29 µM | [11] 1.2 µM | [12] 12.7 µM

CCC(C)(C)C(=O)OC1=C(c2ccc(Cl)cc2Cl)C(=O)OC12CCCCC2
active: [13] 50 µM | [9] 25.9 µM | [10] 20 µM | [12] 3.59 µM
inactive: [14] | [15] | [16] | [4] | [5] | [17] | [6] | [7] | [8] | [9] | [10] | [11] | [12]

CCCN(CCOc1c(Cl)cc(Cl)cc1Cl)C(=O)n1ccnc1
inactive: [18] | [19] | [2] | [6] | [7] | [11]
active: [1] 11.2 µM | [3] 13.6 µM | [4] 1.26 µM | [5] 1.24 µM | [8] 1.56 µM | [9] 29.5 µM | [10] 33.1 µM | [12] 34.6 µM

COP(=S)(OC)Oc1ccc(SC)c(C)c1
inactive: [6] | [9] | [10] | [11]
active: DIO1 (gene 1733) 10.7 µM | [4] 7.7 µM | [5] 7.7 µM | [8] 6.28 µM | [12] 29.1 µM

O=S(=O)(O)C(F)(F)C(F)(F)C(F)(F)C(F)(F)C(F)(F)C(F)(F)C(F)(F)C(F)(F)F
active: DIO1 (gene 1733) 173 µM and 159 µM and 170 µM
not listed: [1] | [2] | [3] | [13] | [14] | [15] | [16] | [17]
inactive: all other assays above

O=C(O)C(F)(F)C(F)(F)C(F)(F)C(F)(F)C(F)(F)C(F)(F)C(F)(F)F
inactive: [18] | [19] | [6] | [7]

N#Cc1c(Cl)c(Cl)c(Cl)c(C#N)c1Cl
active: DIO1 (gene 1733) 30.1 µM | [1] 22.9 µM | [3] 20 µM | [12] 6.9 µM
not listed: [13] | [14] | [15] | [16] | [18] | [19]
inactive: all other assays above

O=C(O)CCCOc1ccc(Cl)cc1Cl
active: [1] 32.5 µM
not listed: DIO1 (gene 1733) | [3] | [7] | [15] | [18] | [19]
inactive: all other assays above

Cc1[nH]c(=O)n(C(C)(C)C)c(=O)c1Cl
inactive: [13] | [14] | [16] | [6] | [7]

COP(=S)(OC)Oc1ccc([N+](=O)[O-])cc1
inactive: [1] | [2] | [3] | [6] | [7]

CC1(c2ccc(Oc3ccccc3)cc2)OC(=O)N(Nc2ccccc2)C1=O (stereo not drawn)
active: [1] 4.7 µM
inactive: [2] | [3] | [6]

O=S1OCC2C(CO1)C1(Cl)C(Cl)=C(Cl)C2(Cl)C1(Cl)Cl (stereo not drawn)
inactive: [14] | [15] | [4] | [5] | [6] | [7] | [8] | [9] | [11] | [12]
active: [13] 30.6 µM | [9] 0.269 µM | [10] 223 nM and 58.3 nM | [12] 25.5 µM

CCOC1Oc2ccc(OS(C)(=O)=O)cc2C1(C)C (stereo not drawn)
inactive: [13] | [16] | [3] | [6]
active: [1] 33.5 µM | [2] 33.9 µM

CCCN(CCC)c1c([N+](=O)[O-])cc(C(F)(F)F)cc1[N+](=O)[O-]
inactive: [13] | [15] | [16] | [5] | [6] | [8] | [9] | [10]
active: [4] 8.55 µM | [11] 4.23 µM | [12] 5.5 µM

O=[N+]([O-])c1c(Cl)c(Cl)c(Cl)c(Cl)c1Cl
inactive: [14] | [15] | [16] | [17] | [6] | [7]
active: [13] 20.6 µM

CCC(C)(NC(=O)c1cc(Cl)c(C)c(Cl)c1)C(=O)CCl (stereo not drawn)
active: DIO1 (gene 1733) 16.1 µM
inactive: [1] | [2] | [6] | [7]

C#CCN1C(=O)COc2cc(F)c(N3C(=O)C4=C(CCCC4)C3=O)cc21
inactive: [13] | [14] | [15] | [16] | [2] | [3] | [6]
active: [1] 64.9 µM
